Measured values published in PubChem BioAssay (NCATS).
Results filed as inconclusive are left out. A call without a number means that no potency is given here. Activity calls are given as the source filed them. Calls follow the shape of the dose curve; as a rule, active = well fitted inhibition curve with a large enough effect in the signal ratio, with a control signal flat (not every such curve was filed as active); inconclusive = small, poorly fitted or top-dose-only effect, or effect the other way, or a change in a side signal; inactive = flat fitted curve, though single readings scatter; the % refers to the signal ratio.

Target: Glucocorticoid receptor (Homo sapiens) (UniProt P04150)
Sequence (P04150 whole entry, looked up): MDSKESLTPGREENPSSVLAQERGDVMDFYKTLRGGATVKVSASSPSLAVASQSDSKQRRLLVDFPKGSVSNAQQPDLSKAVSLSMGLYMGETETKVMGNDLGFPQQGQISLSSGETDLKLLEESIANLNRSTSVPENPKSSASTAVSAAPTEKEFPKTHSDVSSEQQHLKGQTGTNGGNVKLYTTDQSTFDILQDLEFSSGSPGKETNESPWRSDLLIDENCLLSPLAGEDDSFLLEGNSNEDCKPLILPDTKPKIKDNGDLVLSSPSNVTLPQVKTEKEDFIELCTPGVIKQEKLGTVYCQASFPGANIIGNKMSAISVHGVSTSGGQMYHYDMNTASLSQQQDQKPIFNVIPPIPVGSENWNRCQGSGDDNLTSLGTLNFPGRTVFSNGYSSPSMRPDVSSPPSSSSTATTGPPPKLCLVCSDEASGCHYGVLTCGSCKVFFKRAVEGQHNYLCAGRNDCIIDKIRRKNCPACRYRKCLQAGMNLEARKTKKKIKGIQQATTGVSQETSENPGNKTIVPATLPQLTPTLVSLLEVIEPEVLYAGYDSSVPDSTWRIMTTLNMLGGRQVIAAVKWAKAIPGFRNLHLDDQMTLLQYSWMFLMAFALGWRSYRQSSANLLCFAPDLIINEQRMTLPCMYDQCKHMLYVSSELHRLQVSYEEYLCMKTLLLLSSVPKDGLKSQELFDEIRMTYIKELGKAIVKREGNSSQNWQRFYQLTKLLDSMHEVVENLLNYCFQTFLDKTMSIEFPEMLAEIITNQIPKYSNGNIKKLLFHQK
Experiment: qHTS assay for small molecule antagonists of glucocorticoid receptor signaling (AID 588533)
Conditions: HeLa MMTV-bla, GRE beta-lactamase ratio, antagonist mode, 18 h; series mostly up to 76.8 µM
Source text: NIH Chemical Genomics Center [NCGC] U.S. Environmental Protection Agency [EPA] National Institutes of Environmental Health Sciences [NIEHS] National Toxicology Program [NTP] NCGC Assay Overview The Glucocorticoid receptor (GR), a nuclear receptor subfamily member and its natural ligands includes […] etc. The GR is a validated drug target for inflammation. GR ligands such as dexamethasone are clinically available as anti-inflammatory drugs. Glucocorticoids implicate a role in carbohydrate, protein and lipid metabolisms and programmed cell death. They are also a component of many chemotherapy regimens for the treatment of leukemias, lymphomas, and myelomas because of their role in the induction of apoptosis.
NCGC Assay Protocol Summary Using a beta-lactamase reporter-gene under control of glucocorticoid response element (GRE), a cell-based assay [CellSensor MMTV-bla HeLa cell line assay developed by Invitrogen] was used to measure GR ligands signaling. CellSensor MMTV-bla HeLa cells were used with assay medium containing 1% charcoal/dextran treated FBS, 0.1 mM NEAA, 1 mM sodium pyruvate and 25mM HEPES. The assay was performed in clear bottom black Greiner 1536-well plates. Library compounds were measured for their ability to inhibit the reporter gene activity. Compounds were screened in a titration series in 1536-well format. […] Data was normalized relative to Dexamethasone control (2 nM, 100%), and DMSO only wells (basal, 0%). Concentration-response titration points for each compound were fitted to the Hill equation yielding concentrations of half-maximal inhibition (IC50) and maximal response (efficacy) values. qHTS protocol for GR beta-lactamase assay in antagonist mode [Step] [Parameter] [Value] [Description] 1. Reagent; 5 uL; 1500 cells/well 2. Incubation; 37 C for 3-5 hrs 3. Compounds; 23 nL; 0.59 nM to 92 uM 4. […] Agonist (Stimulator); 1uL; Dexamethasone at 2 nM (final) concentration 6. Incubation; 37 C for 18 hrs 7. Detection reagent; 1 uL of CCF4-dye 8. Incubation; RT for 2 hrs 9. Detection; Fluorescence; Envision plate reader

Compound	Potency
Cc1ccccc1C(OCCN(C)C)c1ccccc1 (stereo unspecified)	inactive
CCCC(CCC)C(=O)O	inactive
O=NN(CCCl)C(=O)NCCCl	inactive
NC[C@H](O)c1ccc(O)c(O)c1	inactive
O=c1[nH]cnc2[nH]ncc12	inactive
O=C1CCC(N2C(=O)c3ccccc3C2=O)C(=O)N1 (stereo unspecified)	inactive
Cn1cnc([N+](=O)[O-])c1Sc1ncnc2nc[nH]c12	inactive
C[C@]12CCC(=O)C=C1CC[C@@H]1[C@@H]2[C@@H](O)C[C@@]2(C)[C@H]1CC[C@]2(O)C(=O)CO	inactive
NC(=O)c1cnccn1	inactive
CC(C)(Sc1ccc(CCN(CCCCC2CCCCC2)C(=O)NC2CCCCC2)cc1)C(=O)O	20 µM (active)
CC(=O)Oc1ccccc1C(=O)O	inactive
